# The list is not random: actives were taken first. Their share in the collection is about 1.6%.
# KCNQ2 enhance: enhances the rat KCNQ2 potassium channel. CHO-K1 KCNQ2, FluxOR thallium flux fluorescence; active compounds read high. B-score at 10 µM. O88943. 0.54% of 310,000 active;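 active = fluorescence ratio B-score at least 3 SD of library B-scores, with initial fluorescence B-score within 3 of them, cut at about 5.3 in these data; same plate scores as AID 2156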;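 note: B-score of peak minus minimum over baseline fluorescence ratio after K+ and Tl+ stimulus; positive B-score means potentiation of KCNQ2 with more thallium influx and brighter signal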
# Target sequence (O88943 whole entry, looked up): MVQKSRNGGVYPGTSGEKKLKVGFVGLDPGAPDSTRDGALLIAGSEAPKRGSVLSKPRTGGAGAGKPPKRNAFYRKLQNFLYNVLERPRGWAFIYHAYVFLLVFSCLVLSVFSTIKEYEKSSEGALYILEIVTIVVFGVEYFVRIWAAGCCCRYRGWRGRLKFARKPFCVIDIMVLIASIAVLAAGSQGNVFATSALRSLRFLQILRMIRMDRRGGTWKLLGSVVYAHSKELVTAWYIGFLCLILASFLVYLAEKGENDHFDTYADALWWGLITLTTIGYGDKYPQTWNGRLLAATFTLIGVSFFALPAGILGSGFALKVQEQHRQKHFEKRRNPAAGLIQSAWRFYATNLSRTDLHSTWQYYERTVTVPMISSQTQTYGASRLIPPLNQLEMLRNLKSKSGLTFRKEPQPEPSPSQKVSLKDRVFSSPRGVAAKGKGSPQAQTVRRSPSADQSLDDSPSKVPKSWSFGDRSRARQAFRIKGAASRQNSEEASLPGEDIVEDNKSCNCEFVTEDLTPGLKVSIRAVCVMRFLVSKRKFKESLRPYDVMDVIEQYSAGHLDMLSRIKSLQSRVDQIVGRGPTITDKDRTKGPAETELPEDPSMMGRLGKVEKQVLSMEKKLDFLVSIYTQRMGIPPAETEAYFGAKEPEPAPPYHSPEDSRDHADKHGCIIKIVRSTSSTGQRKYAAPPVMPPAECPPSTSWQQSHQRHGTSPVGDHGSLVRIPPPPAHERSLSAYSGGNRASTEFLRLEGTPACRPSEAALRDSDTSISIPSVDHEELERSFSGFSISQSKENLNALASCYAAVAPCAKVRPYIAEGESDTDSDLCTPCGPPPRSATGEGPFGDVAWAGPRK
# KCNQ2 inh: blocks the rat KCNQ2 potassium channel. 1.1% of 310,000 active. AID 2156. B-score at 10 µM. CHO-K1 KCNQ2, FluxOR thallium flux, 20 min; active compounds read low;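 active = fluorescence ratio B-score at most minus 3 library SDs, with starting brightness B-score within 2 library SDs, cut at about -5.5 in these data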
# Kir21 confirm: confirmation of mouse Kir2.1 potassium channel inhibitors. shares compounds with KCNQ2 enhance. Kir2.1-expressing cells, FluxOR thallium flux fluorescence; active compounds read low. Tl flux remaining, % of negative control (active compounds read low), % at 10 µM. 41% of 2,300 active. AID 2032;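 active = Primary-screen hit whose thallium flux fell at least 3 control SD below untreated wells in both duplicates, with normal baseline fluorescence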;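 note: 0% = blank wells without stimulus and 100% = stimulated no-compound controls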
# HEK293 ctr: counter-screen for Kir2.1 inhibitors: effect in parental HEK293 cells; AID 2105; FluxOR thallium flux fluorescence; 0% = unstimulated blank wells; FluxOR signal as % of negative control (100 = no effect), % at 10 µM; 19% of 2,300 active; shares compounds with KCNQ2 enhance;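 active = dye signal at least 3 control SD above or below untreated wells in both duplicates, raw fluorescence within 3, either direction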;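 note: percent is based on the flux ratio of peak minus minimum fluorescence over baseline F0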
# CHO-K1 Tl ctr: parental CHO-K1 activity in KCNQ2 potentiator counter-screen. shares compounds with KCNQ2 enhance. parental CHO-K1 cells, FluxOR thallium flux fluorescence; zero = vehicle mean+3SD, 100% = vehicle-minus-blank window. activity increase over 3SD of controls, % at 10 µM. 43% of 1,200 active. AID 2282;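 active = signal rise of at least 3 SD above the untreated control mean, in both duplicate wells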;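 note: counter screen of KCNQ2 potentiator hits so any rise reflects channel-independent effects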
# KCNQ1 sel pot: human KCNQ1 counter-target activity of KCNQ2 potentiators | shares compounds with KCNQ2 enhance | 28% of 1,200 active | activation over 3SD threshold, % at 10 µM | AID 2283 | CHO KCNQ1 stable, FluxOR thallium flux fluorescence; beyond 3SD, as % of vehicle-control signal;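 active = fluorescence ratio rise of at least 3 SD of vehicle wells above their mean, in both replicate wells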;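 note: 0% = vehicle mean plus 3 SD and 100% = vehicle minus unstimulated blank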
# KCNQ2 pot conf: confirmation of rat KCNQ2 potassium channel potentiators; shares compounds with KCNQ2 enhance; CHO-KCNQ2 cells, FluxOR thallium flux fluorescence; potentiation, less the hit threshold, % at 10 µM; 68% of 1,200 active; AID 2287;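 active = fluorescence ratio rising 3 SD or more over the vehicle control mean in both replicates, plus primary screen hit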;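 note: peak minus minimum thallium fluorescence divided by baseline after K/Tl stimulus; 0% = vehicle mean plus 3 SD and 100% = vehicle minus unstimulated blank difference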
# Kir2-1 sel: selectivity of KCNQ2 potentiators: effect on mouse Kir2.1. shares compounds with KCNQ2 enhance. HEK293 Kir2.1, FluxOR thallium flux fluorescence. activity over 3SD threshold, % at 10 µM. 2% of 1,200 active;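 active = fluorescence ratio rise of at least 3 SD above the vehicle-control mean, seen in both replicates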;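 note: 0% = vehicle mean plus 3 SD and 100% = vehicle minus no-stimulus blank window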
# KCNQ2 W236L pot: KCNQ2 potentiators acting on retigabine-insensitive rat KCNQ2 W236L mutant. shares compounds with KCNQ2 enhance. CHO KCNQ2-W236L, automated patch clamp current. current increase over 3SD of negative controls (%), active compounds read high, % at 25 µM. 10% of 940 active;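 active = current increase at least 3 SD of the untreated controls above them in both duplicate recordings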
# Numbers without * were called inactive; i = inactive; nt = no result given.
SMILES,KCNQ2 enhance,KCNQ2 inh,Kir21 confirm,HEK293 ctr,others
Cc1c(NC(=O)CN2CCCC(C)C2)ccc2nsnc12 (stereo not drawn),nt,i,nt,nt,
Cc1c(Cl)cccc1NC(=O)CSC(N)=O,4.6,i,nt,nt,
O=C(COc1ccc(F)cc1)Nc1nnc(S(=O)(=O)N2CCCC2)s1,nt,i,nt,nt,
N#Cc1cc(NC(=O)c2ccc(F)cc2)c(=O)n2c1[nH]c1ccccc12,nt,i,nt,nt,
O=C(COc1ccc2ccccc2c1Br)N1CCCCC1,13.4*,i,i,i,CHO-K1 Tl ctr=-2.4;KCNQ1 sel pot=-24.7;KCNQ2 pot conf=30.1*;Kir2-1 sel=-35.1;KCNQ2 W236L pot=i
COc1ccccc1NC1=C(NC(C)=O)C(=O)c2ccccc2C1=O,8.01*,i,i,i,CHO-K1 Tl ctr=-27.3;KCNQ1 sel pot=-26.9;KCNQ2 pot conf=4.8*;Kir2-1 sel=-32.5;KCNQ2 W236L pot=i
CCOc1cc(CNCCO)cc(Br)c1OCc1ccccc1Cl,-7.41,-7.41*,i,i,
CCN(CC)CCCNc1ccc(-c2nnc(-c3ccc(OCC(C)C)cc3)o2)cn1,-7.32,-7.32*,65.0%*,i,
Cc1nonc1OCCNC(=O)C12CC3CC(CC(C3)C1)C2,13.2*,i,i,73.5%*,CHO-K1 Tl ctr=74.2*;KCNQ1 sel pot=-20.1;KCNQ2 pot conf=-13.6;Kir2-1 sel=-41.2
COc1ccccc1-c1nc2cc(Cl)ccc2c(=O)n1O,nt,i,nt,nt,
CCn1c(=O)cc(SCC(=O)NCC2CCCO2)c2ccccc21 (stereo not drawn),1.07,i,nt,nt,
CCN(Cc1ccncc1)C(=O)CSc1ccc2ccccc2c1,1.44,i,nt,nt,
O=C(Nc1ccccc1F)C1CC1c1ccccc1 (stereo not drawn),4.24,i,nt,nt,
COc1ccc(OC)c(NC(=O)C(=S)NC2CCCCC2)c1,0.98,i,nt,nt,
O=C(NC(=S)N1CCN(c2ccc(Cl)cc2[N+](=O)[O-])CC1)c1cccs1,5.54*,i,i,151.0%*,CHO-K1 Tl ctr=52.8*;KCNQ1 sel pot=23.6*;KCNQ2 pot conf=8.6*;Kir2-1 sel=-32.1;KCNQ2 W236L pot=i
O=C(NNC(=O)c1ccccc1C(=O)O)c1ccc(S(=O)(=O)N2CCCCC2)cc1,nt,i,nt,nt,
Cn1cnnc1SCCCN1C(=O)c2cccc3cccc(c23)C1=O,1.1,i,nt,nt,
Cc1cc(Br)ccc1OCCNCc1ccccc1,nt,i,25.0%*,i,
COc1ccc(-c2csc(NC(=S)NC(=O)c3cc4ccccc4o3)n2)cc1Br,2.82,i,nt,nt,
CC(C)(C)c1ccc(OCCCCCCN2CCNCC2)cc1,nt,i,nt,nt,
COc1ccc(-c2cc(C(=O)N3CCN(C(c4ccccc4)c4ccccc4)CC3)no2)cc1,nt,i,nt,nt,
Cc1ccc(O)c(/C=N/NC(=O)Cc2ccc(Cl)cc2)c1,5.34*,i,i,i,CHO-K1 Tl ctr=-7.0;KCNQ1 sel pot=42.8*;KCNQ2 pot conf=-5.4;Kir2-1 sel=-20.9
Cc1cccc(/C=N/NC(=O)Cc2ccc(Cl)cc2)c1O,7.19*,i,i,69.0%*,CHO-K1 Tl ctr=-8.9;KCNQ1 sel pot=7.6*;KCNQ2 pot conf=2.5*;Kir2-1 sel=-25.1;KCNQ2 W236L pot=i
CCn1c(CCNC(=O)c2ccc(OC)cc2)nnc1SCc1ccc(Cl)c(Cl)c1,nt,i,67.0%*,i,
COc1ccc(N2CCOCC2)c(NC(=O)COc2cccc(C)c2C)c1,nt,i,nt,nt,
SMILES,KCNQ2 enhance,KCNQ2 inh,Kir21 confirm,HEK293 ctr,others
Cc1ccc(S(=O)(=O)N2CCC(=O)N(C(COCc3ccc(C(F)(F)F)cc3)C(C)C)CC2)cc1 (stereo not drawn),nt,i,nt,nt,
O=C(Cc1ccc(Cl)c(Cl)c1)Nc1ccccc1N1CCCC1,7.2*,i,i,i,CHO-K1 Tl ctr=103.3*;KCNQ1 sel pot=-13.4;KCNQ2 pot conf=56.4*;Kir2-1 sel=-49.9;KCNQ2 W236L pot=i
Cc1cc(=O)[nH]c(SC(C)C(=O)Nc2cccc3ccccc23)n1 (stereo not drawn),nt,i,nt,nt,
Cc1ccc(-c2oc3ccccc3c(=O)c2O)cc1,5.64*,i,i,162.5%*,CHO-K1 Tl ctr=-20.6;KCNQ1 sel pot=-22.4;KCNQ2 pot conf=21.0*;Kir2-1 sel=-37.0;KCNQ2 W236L pot=i
CC1=CCC[C@@H]2[C@@](C)(CC/C(C)=C/C(=O)O)[C@H](C)CC[C@@]12C,14.8*,i,i,135.5%*,CHO-K1 Tl ctr=68.4*;KCNQ1 sel pot=35.0*;KCNQ2 pot conf=7.9*;Kir2-1 sel=-11.8;KCNQ2 W236L pot=i
CCCOc1ccc(C2=CSC3=NCCN23)cc1,0.03,i,nt,nt,
C#CC(CO)N(CCN(Cc1ccccc1)C(C#C)CO)Cc1ccccc1 (stereo not drawn),nt,i,61.5%*,i,
CCCn1nc(NC(=O)COC)c2cc3cccc(C)c3nc21,nt,i,nt,nt,
O=C(CC1C(=O)N(c2ccccc2)C(=S)N1c1ccccc1)c1ccccc1 (stereo not drawn),nt,i,nt,nt,
O=C(Nc1cc2cccc([N+](=O)[O-])c2oc1=O)c1cccs1,2.13,i,nt,nt,
CC1(C(=O)Nc2nc3ccccc3s2)CC1(Br)Br (stereo not drawn),1.36,i,nt,nt,
COc1ccc(NC(=O)CCNS(=O)(=O)c2ccc3[nH]c(=O)oc3c2)cc1Cl,0.76,i,nt,nt,
CC1CCCCC1NC(=O)C(Cc1ccccc1)NS(=O)(=O)c1cccs1 (stereo not drawn),nt,i,nt,nt,
CCOC(=O)CCCNC(=O)CN1CCC(c2nc3ccccc3s2)CC1,1.14,i,nt,nt,
CCCn1c(=S)[nH]c2ccccc2c1=O,1.17,i,nt,nt,
CC(C)(C)c1nc(SCC(=O)NCc2ccco2)c2ccccc2n1,0.34,i,nt,nt,
O=[N+]([O-])c1cc(/C=N/Nc2nc3ccccc3[nH]2)c(O)cc1O,0.6,i,nt,nt,
CC(COc1ccccc1Cc1ccccc1)N1CCCCC1 (stereo not drawn),0.23,i,i,i,
CN(Cc1ccccc1)S(=O)(=O)c1csc(C(N)=O)c1,nt,i,nt,nt,
Oc1ccc2ccccc2c1/C=N/c1nc2c(s1)CCCC2,nt,i,nt,nt,
CC(=O)c1ccc(-c2ccc(C(=O)NC3CCCCCC3)o2)cc1,nt,i,nt,nt,
C/C(N)=C(/C#N)C(=O)CSc1nc2ccccc2c(=O)n1Cc1ccc(C)cc1,nt,i,nt,nt,
Cn1cc(SCC(=O)N2CCCc3ccccc32)c2ccccc21,nt,i,51.5%*,i,
COc1ccccc1C(=O)Nc1nnc(-c2ccc(F)cc2)s1,nt,i,nt,nt,
CCc1cc(=O)oc2cc(OC(=O)c3ccco3)ccc12,nt,i,nt,nt,
CC(=O)n1cc(C(C[N+](=O)[O-])SCCN)c2ccccc21 (stereo not drawn),-7.34,-7.34*,50.0%*,76.0%*,
N=c1c2c(-c3ccccc3)c(-c3ccccc3)n(Cc3ccco3)c2ncn1CCCn1ccnc1,nt,i,32.0%*,64.5%*,
CCOc1c(C)cnc2c1c(=O)n(Cc1ccccc1F)c(=O)n2C,nt,i,nt,nt,
